# Data taken from PubChem BioAssay (NCI).
# Compounds without any hit were thinned out: in the full panel of roughly 83,000, 20% have a hit.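 Interpretation: 100, growth as untreated; towards 0, rising growth inhibition; 0, no net growth; 0 to -100, cell death. Compounds scoring below 10 were considered active.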 Unmarked numbers belong to inactive results. Activity calls are given as the source filed them.
# Experiments:
# Assay in all cases: NCI-60 one-dose screen, 48 h (100 = growth as untreated, 0 = no growth, -100 = all killed)
# Settings in all cases: 10 µM unless noted
# DU-145 prostate = test system: DU-145 prostate
# K-562 leukemia = test system: K-562 leukemia
# MALME-3M melanoma = test system: MALME-3M melanoma
# MDA-MB-231 breast = test system: MDA-MB-231 breast
# RXF 393 renal = test system: RXF 393 renal
# SF-268 CNS = test system: SF-268 CNS
# SF-295 CNS = test system: SF-295 CNS
# SF-539 CNS = test system: SF-539 CNS
# UACC-257 melanoma = test system: UACC-257 melanoma
# M14 melanoma = test system: M14 melanoma
# HCT-15 colon = test system: HCT-15 colon
# HT29 colon = test system: HT29 colon
# SNB-75 CNS = test system: SNB-75 CNS
# SNB-19 CNS = test system: SNB-19 CNS
# U251 CNS = test system: U251 CNS
# PC-3 prostate = test system: PC-3 prostate
# SK-MEL-5 melanoma = test system: SK-MEL-5 melanoma
# UACC-62 melanoma = test system: UACC-62 melanoma
# LOX IMVI melanoma = test system: LOX IMVI melanoma
# SK-MEL-28 melanoma = test system: SK-MEL-28 melanoma
SMILES,growth (DU-145 prostate),growth (K-562 leukemia),growth (MALME-3M melanoma),growth (MDA-MB-231 breast),growth (RXF 393 renal),growth (SF-268 CNS),growth (SF-295 CNS),growth (SF-539 CNS),growth (UACC-257 melanoma),growth (M14 melanoma),growth (HCT-15 colon),growth (HT29 colon),growth (SNB-75 CNS),growth (SNB-19 CNS),growth (U251 CNS),growth (PC-3 prostate),growth (SK-MEL-5 melanoma),growth (UACC-62 melanoma),growth (LOX IMVI melanoma),growth (SK-MEL-28 melanoma)
NC1=NC(c2cccc(Br)c2)c2sc3ccc(Cl)cc3c2N1 (stereo not given),111%,86.6%,95.6%,88.4%,110%,94%,103%,108%,98.8%,98.4%,103%,104%,75.6%,97.3%,103%,88.7%,96.5%,84.5%,98.8%,118%
COc1ccc(N2C(=O)C(Oc3ccccc3)C2c2ccc(C)cc2)cc1 (stereo not given),113%,95.1%,93.4%,101%,126%,102%,89.6%,98.6%,95.3%,93.1%,91.2%,97.8%,97.7%,101%,90.1%,97.6%,104%,102%,98.1%,99.5%
O=c1c2cc(C(F)(F)F)ccc2sc2c(NCCCNCCO)nc3ccccc3c12,-71.6% (active),-47.1% (active),75.2%,-58.7% (active),42.6%,36.6%,42.7%,-79.1% (active),92%,-38.9% (active),-67.2% (active),-41.4% (active),56.9%,23.2%,-60.6% (active),23%,38.3%,74.8%,-95.6% (active),55.5%
COc1cc(C2CC(c3ccc(N(C)C)cc3)=NN2C(C)=O)cc(OC)c1OC (stereo not given),2.14% (active),17.6%,37.9%,56.3%,-17.7% (active),35%,12.1%,-21.4% (active),56.5%,19.4%,24.6%,9.83% (active),-23.6% (active),39.3%,29.3%,29.4%,9% (active),26.9%,37.6%,52.2%
O=c1n(Cc2ccc3ccccc3c2)ccn1Cc1ccc2ccccc2c1,100%,106%,91.8%,91.4%,96.4%,84.7%,94.5%,87.7%,101%,93.3%,91.4%,77.1%,53.2%,87.2%,92.5%,94.4%,95.5%,89.8%,91.2%,94.3%
N#C/C(=C\c1ccc(F)cc1)n1nc2cccc(F)c2n1,37.6%,13.3%,52.9%,49%,12.8%,71.4%,76.1%,7.78% (active),61%,25.8%,30.6%,25.6%,0.195% (active),63.6%,28.1%,53.7%,73%,45.7%,20.6%,53.2%
COc1ccc2cc(C(C)C(=O)Nc3ccc(-c4n[nH]c(=S)n4C4CCCCC4)cc3)ccc2c1 (stereo not given),89.1%,63.9%,124%,75.9%,91.1%,65.5%,60.7%,83.8%,76.7%,63.2%,54.3%,85.1%,67%,80%,56.8%,39.2%,67.5%,58.3%,70.7%,75.6%
CCc1ccc(Oc2c(-c3ccc(OCc4ccc(Cl)cc4)cc3O)nn(C)c2C(F)(F)F)cc1,15%,2.43% (active),-27.6% (active),-55.7% (active),-43.3% (active),12.6%,-11.1% (active),2.68% (active),-18.3% (active),1% (active),4.91% (active),-11.1% (active),-0.904% (active),18.2%,1.22% (active),-6.54% (active),-76.4% (active),-2.19% (active),-24.6% (active),20.1%
CCCSc1nc2ccc(C)cc2cc1/C=[N+](\[O-])c1ccccc1,42%,40.4%,46.2%,51.1%,69.4%,45.5%,98.8%,1.38% (active),63.3%,6.91% (active),11.5%,10% (active),21.4%,37.2%,12.8%,23.1%,27.6%,31.3%,19%,48.3%
NCCNc1nc2ccccc2c2c(=O)c3cc(F)ccc3sc12,65.9%,1.61% (active),96.2%,33.7%,77.8%,66.9%,102%,82.7%,103%,77.4%,51.2%,14.4%,71.2%,78.1%,64.7%,80.2%,93.9%,102%,24.2%,107%
O=C(CCN1C(=O)/C(=C/c2ccc(O)cc2)SC1=S)Nc1ccccc1,110%,81.8%,95.4%,91.1%,103%,93.5%,91%,97.8%,104%,97.4%,90.8%,118%,89.3%,91.4%,92.7%,90.5%,101%,81.6%,97.6%,97.3%
CN(C(=O)NCc1cccc(F)c1Cl)[C@H](COC(=O)Nc1cc2ccccc2cn1)CC(O)CO (stereo not given in full),94.4%,91.5%,100%,46.8%,84.8%,49.8%,69.7%,37%,102%,98.8%,101%,99.4%,-21.4% (active),97.2%,74%,80.8%,103%,106%,61.9%,119%
COC(=O)Nc1ccc(-c2nc(-c3cccc(OC)c3)c(-c3ccnc(Br)c3)[nH]2)cc1,81.4%,13.8%,66.7%,65.3%,-12.2% (active),76%,9.58% (active),51.6%,71.7%,42.5%,17.8%,50.5%,37.5%,61.6%,51.5%,34%,50.2%,47.2%,23.6%,62.3%
CCOC(=O)/C=C1\S/C(=N\Nc2ccc([N+](=O)[O-])cc2[N+](=O)[O-])N(Cc2ccccc2)C1=O,81.4%,54.7%,93.1%,84.9%,78%,89.7%,95.1%,99.6%,90.1%,100%,35.8%,85.9%,55.7%,82.9%,71.7%,64.5%,96.8%,74.1%,86%,98.6%
Cc1ccc(C(C)C)cc1C(=O)C[n+]1ccccc1,107%,105%,95.9%,112%,121%,98.8%,93.5%,97.1%,115%,95.6%,99.7%,88.2%,95%,106%,104%,99.1%,106%,106%,100%,97.3%
